Assay results reported in PubChem BioAssay (NCATS).
Several values for one entry are separate records, joined by “and”; a condition that tells them apart may be missing. Identical values can stand only once. Results filed as inconclusive are left out. Where a call stands in place of a potency, no number is given. Unmarked numbers belong to inactive results. Activity calls are given as the source filed them. Calls come from the whole dose curve; as a rule, active = well fitted inhibition curve with a large enough effect; inconclusive = small, poorly fitted or top-dose-only effect; inactive = flat fitted curve, though single readings scatter.

Legend:
NIH3T3 [1] = test: Cytotoxic Profiling of Annotated Libraries Using Quantitative High-Throughput Screening (AID 1296008); details: Five cell lines viability, CellTiter-Glo ATP luminescence, 48-72 h; max response: active compounds read low
Summary of the method: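 Cytotoxicity was measured as CellTiter-Glo ATP luminescence, read after 10 min at room temperature. Compound treatment of the cells lasted 48 or 72 hr at 37 degrees Celsius in a qHTS format.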

MCC-13 = test: qHTS assay to identify novel small-molecules to repurpose for Merkel cell carcinoma treatment (AID 1296009); details: MCC and control cell lines, CellTiter-Glo viability, 72 h; series mostly up to 46 µM
Summary of the method: (§1)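 Cell viability measured by CellTiter-Glo following 72 hr compound treatment at 37 degree celsius, with NPC and MIPE libraries tested in 8- and 11-point concentration series.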

MCC-26 = test: as above; details: MCC and control cell lines, CellTiter-Glo viability, 72 h; series mostly up to 46 µM
Summary of the method: as §1

HEK293T = test: as above; details: MCC and control cell lines, CellTiter-Glo viability, 72 h; at 44.8 µM (top of the series)
Summary of the method: as §1

MKL-1 = test: as above; details: MCC and control cell lines, CellTiter-Glo viability, 72 h; series mostly up to 46 µM
Summary of the method: as §1

MKL-2 = test: as above; details: MCC and control cell lines, CellTiter-Glo viability, 72 h; series mostly up to 46 µM
Summary of the method: as §1

NIH3T3 [2] = test: as above; details: MCC and control cell lines, CellTiter-Glo viability, 72 h; at 44.8 µM (top of the series) unless noted
Summary of the method: as §1

UISO = test: as above; details: MCC and control cell lines, CellTiter-Glo viability, 72 h; series mostly up to 46 µM
Summary of the method: as §1

WaGa = test: as above; details: MCC and control cell lines, CellTiter-Glo viability, 72 h; series mostly up to 46 µM
Summary of the method: as §1

HACAT = test: as above; details: MCC and control cell lines, CellTiter-Glo viability, 72 h; at 44.8 µM (top of the series) unless noted
Summary of the method: as §1
Note: nearly all actives have a fitted effect of over 60% in size.
Potency is the fitted concentration of half-maximal effect.

`Nc1ncnc2c1nc(Cl)n2[C@@H]1O[C@H](CO)[C@@H](O)[C@@H]1O` was tested, and the Potency (NIH3T3 [1]) was 26.4 µM (active), the Potency (MCC-13) was “inactive” and the Potency (MCC-26) was “inactive”.
For `O=C(OCC#CCSc1nnc(-c2cccc3ccccc23)o1)c1cc2ccccc2s1`, the outcome (NIH3T3 [1]) was “inactive”, the outcome (HEK293T) was “inactive” and the Potency (MCC-13) was “inactive”. For the same compound, the Potency (MCC-26) was “inactive”, the Potency (MKL-1) was “inactive” and the Potency (MKL-2) was “inactive”. For the same compound, the outcome (NIH3T3 [2]) was “inactive”, the Potency (UISO) was “inactive” and the Potency (WaGa) was “inactive”.
With `Cc1[nH]c(C=C2C(=O)Nc3ccc(S(=O)(=O)Cc4c(Cl)cccc4Cl)cc32)c(C)c1C(=O)N1CCC[C@H]1CN1CCCC1` the max response (NIH3T3 [1]) was -20.1%, the Potency (MCC-13) was “inactive” and the Potency (MCC-26) was “inactive”. For the same compound, the Potency (MKL-1) was 18.7 µM (active), the Potency (MKL-2) was 3.72 µM (active) and the Potency (UISO) was “inactive”.
For `CC(=O)O[C@]1(C(C)=O)CC[C@H]2[C@@H]3C=C(Cl)C4=CC(=O)[C@@H]5C[C@@H]5[C@]4(C)[C@H]3CC[C@@]21C`, the max response (NIH3T3 [1]) was -8.51% and -19.2% and the Potency (MCC-13) was “inactive”.
In the case of `NS(=O)(=O)c1ccc(NC2=CC(=O)c3ccccc3C2=O)cc1`, the max response (NIH3T3 [1]) was -17.3%, the outcome (HACAT) was “inactive” and the Potency (MCC-26) was “inactive”. The Potency (UISO) was 2.64 µM (active).
For `C[C@]12CC[C@@H]3c4ccc(O)cc4C[C@@H](CCCCCCCCCS(=O)CCCC(F)(F)C(F)(F)F)[C@H]3[C@H]1CC[C@H]2O` (some centres undefined), the outcome (NIH3T3 [1]) was “inactive”, the Potency (MCC-13) was “inactive” and the Potency (MCC-26) was “inactive”. For the same compound, the Potency (MKL-1) was “inactive”, the Potency (MKL-2) was “inactive” and the outcome (NIH3T3 [2]) was “inactive”. For the same compound, the Potency (WaGa) was “inactive”.
`O=C1NC(=O)C(=Cc2ccc(-c3ccc(F)cc3)o2)S1` was tested, and the max response (NIH3T3 [1]) was -13.2%, the Potency (MCC-13) was “inactive” and the Potency (MCC-26) was “inactive”. The Potency (MKL-1) was “inactive”, the Potency (MKL-2) was “inactive” and the Potency (UISO) was “inactive”. The Potency (WaGa) was “inactive”.
In the case of `CCc1ccc(OCc2ccccc2C(=O)Nc2ccc3nc(C)cc(N)c3c2)cc1`, the Potency (NIH3T3 [1]) was 9.35 µM (active) and the Potency (MCC-13) was 18.7 µM (active).
With `NC1=N[C@@]2(c3cc(NC(=O)c4ccc(F)cn4)ccc3F)COC[C@@H]2CS1` the max response (NIH3T3 [1]) was 4.73%, the Potency (MCC-13) was “inactive” and the Potency (MCC-26) was “inactive”. The Potency (MKL-1) was 10.5 µM (active) and the Potency (MKL-2) was “inactive”.
With `O=C1c2c(O)cc(O)cc2O[C@H](c2cc(O)c(O)c(O)c2)[C@H]1O` the max response (NIH3T3 [1]) was 4.33%, the Potency (MCC-13) was “inactive” and the Potency (MCC-26) was “inactive”. For the same compound, the Potency (UISO) was “inactive” and the Potency (WaGa) was 2.35 µM (active).
`O=C(N[C@@H](c1ccccc1)[C@@H]1CCCCN1)c1cccc(C(F)(F)F)c1Cl` was tested, and the max response (NIH3T3 [1]) was -0.909%, the Potency (MCC-13) was “inactive” and the Potency (MCC-26) was “inactive”. For the same compound, the Potency (MKL-1) was “inactive”, the Potency (MKL-2) was “inactive” and the Potency (UISO) was “inactive”. For the same compound, the Potency (WaGa) was “inactive”.
For `CN(C)Cc1ccc(-c2nc3cccc4c3n2CCNC4=O)cc1`, the max response (NIH3T3 [1]) was -8.05% and -9.14%, the Potency (MCC-13) was “inactive” and the Potency (MCC-26) was “inactive”. The Potency (MKL-1) was “inactive”, the Potency (UISO) was “inactive” and the Potency (WaGa) was “inactive”.
In the case of `CC(=NNC(=S)N1CCC1)c1ccccn1`, the Potency (NIH3T3 [1]) was 0.0187 µM (active), the Potency (MCC-13) was 0.0743 µM (active) and the Potency (MCC-26) was 0.418 µM (active). For the same compound, the Potency (MKL-1) was “inactive”, the Potency (MKL-2) was “inactive” and the Potency (UISO) was 0.0033 µM (active). The Potency (WaGa) was 0.0007 µM (active).
With `COc1ccc(Cc2ccc(NC(N)=O)cc2)cc1-c1cccc(Cl)c1` the max response (NIH3T3 [1]) was -1.6%, the Potency (MCC-13) was “inactive” and the Potency (MCC-26) was “inactive”. The Potency (MKL-1) was “inactive”, the Potency (MKL-2) was “inactive” and the Potency (UISO) was “inactive”. The Potency (WaGa) was “inactive”.
For `O=C(Nc1cccc(Br)c1)c1cccc(S(=O)(=O)N2CCCCCC2)c1`, the max response (NIH3T3 [1]) was -21.3%, the Potency (MCC-13) was “inactive” and the Potency (MCC-26) was “inactive”. The Potency (MKL-1) was “inactive”, the Potency (MKL-2) was “inactive” and the Potency (WaGa) was “inactive”.
For `O=c1cc(N2CCOCC2)oc2c(-c3cccc4c3sc3ccccc34)cccc12`, the Potency (NIH3T3 [1]) was 16.6 µM (active), the Potency (MCC-13) was “inactive” and the Potency (MCC-26) was “inactive”. The Potency (MKL-1) was “inactive”, the Potency (MKL-2) was “inactive” and the Potency (UISO) was “inactive”. The Potency (WaGa) was “inactive”.
In the case of `O=C(CCc1ccc(O)cc1)c1c(O)cc(O)cc1O[C@@H]1O[C@H](CO)[C@H](O)[C@H](O)[C@H]1O`, the max response (NIH3T3 [1]) was -7.96%, the Potency (MCC-13) was “inactive” and the Potency (MCC-26) was “inactive”. For the same compound, the Potency (MKL-1) was “inactive”, the Potency (UISO) was “inactive” and the Potency (WaGa) was “inactive”.
For `COc1ccc(-n2c(C)c([N+](=O)[O-])c3ccc(O)cc32)cc1`, the max response (NIH3T3 [1]) was 4.92%, the Potency (MCC-13) was “inactive” and the Potency (MCC-26) was “inactive”. For the same compound, the Potency (MKL-1) was “inactive”, the Potency (MKL-2) was “inactive” and the Potency (UISO) was “inactive”. For the same compound, the Potency (WaGa) was “inactive”.
With `O=c1cc(-c2ccccc2)oc2cc(O)c(O)c(O)c12` the max response (NIH3T3 [1]) was -19.1%, the Potency (MCC-13) was “inactive” and the Potency (MCC-26) was “inactive”. The Potency (MKL-1) was “inactive” and the Potency (UISO) was “inactive”.
`Cc1ccc(C(=O)Nc2cccc(C(F)(F)F)c2)cc1Nc1nc(-c2cccnc2)nc2c1cnn2C` was tested, and the Potency (NIH3T3 [1]) was 9.35 µM (active), the Potency (MCC-13) was “inactive” and the Potency (MCC-26) was “inactive”. For the same compound, the Potency (MKL-1) was “inactive”, the Potency (MKL-2) was “inactive” and the Potency (WaGa) was “inactive”.
`CCOC(CN1C(=O)[C@](CC(=O)Nc2ccc(C)cc2)(NC(=O)Nc2ccc(C)cc2)c2ccccc21)OCC` was tested, and the max response (NIH3T3 [1]) was -3.18%, the Potency (MCC-13) was “inactive” and the Potency (MCC-26) was “inactive”. The Potency (MKL-1) was “inactive”, the Potency (UISO) was “inactive” and the Potency (WaGa) was “inactive”.
With `CC(C)C(C)C=CC(C)C1CCC2C3=CC=C4CC(O)CCC4(C)C3CCC21C` (centres undefined) the max response (NIH3T3 [1]) was -6.24%, the Potency (MCC-13) was “inactive” and the Potency (MCC-26) was “inactive”. For the same compound, the Potency (MKL-1) was “inactive”, the Potency (MKL-2) was “inactive” and the Potency (UISO) was “inactive”. The Potency (WaGa) was “inactive”.
With `O=C(CCN1CCN(C(=O)OCc2cc(Cl)cc(Cl)c2)CC1)c1ccc2[nH]c(=O)oc2c1` the max response (NIH3T3 [1]) was 1.12% and -60.6%, the Potency (MCC-13) was “inactive” and the Potency (MCC-26) was “inactive”. The Potency (MKL-1) was “inactive”, the Potency (MKL-2) was “inactive” and the Potency (UISO) was “inactive”. For the same compound, the Potency (WaGa) was “inactive”.
